Results reported in the supplement of paper PMC13380429.
Counter-ions that a name gives are not always drawn. A number with no mark means an inactive call.

Tested on: Vero E6 infected with SARS-CoV-2
Test: inhibition of SARS-CoV-2 cytopathic effect; higher = more antiviral protection, active = above 15
Conditions: 48 h

Row | Compound | inhibition of SARS-CoV-2 cytopathic effect (1 nM) | inhibition of SARS-CoV-2 cytopathic effect (8.33 nM) | inhibition of SARS-CoV-2 cytopathic effect (100 nM) | inhibition of SARS-CoV-2 cytopathic effect (833.33 nM) | inhibition of SARS-CoV-2 cytopathic effect (10000 nM)
1 | CN(C)c1ccc2nc3ccc(=[N+](C)C)cc-3sc2c1 [methylene-blue] | -2.26% | -2.37% | -2.19% | 8.6% | -7.29%
2 | C/C(=C\C(N)C(=O)O)CP(=O)(O)O (stereo not given) | -2.33% | -2.58% | 0.17% | 5.33% | -3.57%
3 | CC(=O)c1ccc2c(c1)C(=O)C1(CC1)O2 [spizofurone] | -4.51% | 5.43% | 0.26% | 0.65% | 2.1%
4 | CC(C)(Oc1ccc(Cl)cc1)C(=O)OCCOC(=O)c1cccnc1 [etofibrate] | 0.78% | 2.82% | 0.41% | 0.22% | -10.1%
5 | Cc1c(C2CCN(CCc3ccccc3)CC2)noc1-c1ccc(Cl)cc1 | -1.74% | 5.24% | 6.13% | 4.32% | -5.7%
6 | Cn1cc(C2=C(c3cn(CCCSC(=N)N)c4ccccc34)C(=O)NC2=O)c2ccccc21 [bisindolylmaleimide-IX] | -1.28% | -0.79% | -3.04% | 1% | -1.54%
7 | O=C(O)Cc1ccccc1Nc1c(Cl)cccc1Cl [diclofenac] | 1.25% | 0.03% | 0.38% | -0.74% | 0.2%
8 | O=C(C1CCCCC1)N1CC(=O)N2CCc3ccccc3C2C1 (stereo not given) [praziquantel] | -1.8% | 0.08% | 1.39% | 2.67% | 0.6%
9 | C[C@H](N)Cc1c[nH]cn1 [alpha-methylhistamine-dihydrobromide-(S)-(+)] | -0.195% | -0.765% | 8.02% | 1.26% | 2.96%
10 | Oc1ccnc2cc(Cl)ccc12 [chloroxoquinoline] | -2.22% | 0.71% | 0.09% | -0.05% | 1.04%
11 | O=C(Nc1ccccc1F)N[C@H]1N=C(c2ccccc2)c2ccccc2NC1=O | 0.66% | 0.41% | -0.15% | -1.67% | -0.49%
12 | Cc1nn(-c2ccccc2)c(C)c1/C=N/N1CCN(Cc2ccccc2)CC1 | -4.74% | 0.23% | -0.84% | -0.98% | -0.87%
13 | CC[C@H](C)C[C@H](C)CCCCCCCCC(=O)N[C@H]1C[C@@H](O)[C@@H](NCCN)NC(=O)[C@@H]2[C@@H](O)CCN2C(=O)[C@H]([C@H](O)CCN)NC(=O)[C@H]([C@H](O)[C@@H](O)c2ccc(O)cc2)NC(=O)[C@@H]2C[C@@H](O)CN2C(=O)[C@H]([C@@H](C)O)NC1=O [caspofungin] | 0.56% | 0.765% | -1.58% | 0.425% | 5.37%
14 | CCCCc1nn(-c2ccccc2C(F)(F)F)c(=O)n1Cc1ccc(-c2ccccc2S(=O)(=O)NC(=O)c2sccc2C)cc1 | 0.19% | -0.03% | 2.56% | -2.77% | -1.65%
15 | CCC(=O)O[C@@](Cc1ccccc1)(c1ccccc1)[C@@H](C)CN(C)C [levopropoxyphene] | 7.6% | 2.53% | 1.97% | 0.91% | -3.41%
16 | N#CC(C#N)=Cc1ccc(O)c(O)c1 [tyrphostin-AG-18] | 2.32% | 2.46% | 0.83% | 0.73% | 0.85%
17 | C#Cc1cccc2c1c(C(=O)c1ccc(Cn3c(C)nc4cnccc43)c(F)c1)cn2C(=O)N(C)C | -0.44% | -1.26% | 0.63% | -0.09% | -1.98%
18 | CNC(=O)c1cc(COc2nnc(Nc3ccc(Cl)cc3)c3ccoc23)ccn1 [telatinib] | 0.06% | 2.23% | -1.3% | 0.04% | 0.53%
19 | COc1cc(C[C@H](C)[C@H](C)Cc2ccc3c(c2)OCO3)ccc1O [macelignan] | 0.71% | -0.62% | 0.01% | 2.57% | 1.91%

Row | Compound | inhibition of SARS-CoV-2 cytopathic effect (1 nM) | inhibition of SARS-CoV-2 cytopathic effect (8.33 nM) | inhibition of SARS-CoV-2 cytopathic effect (100 nM) | inhibition of SARS-CoV-2 cytopathic effect (833.33 nM) | inhibition of SARS-CoV-2 cytopathic effect (10000 nM)
20 | CC(C)C[C@@H](N)C(=O)N[C@H]1C(=O)N[C@@H](CC(N)=O)C(=O)N[C@H]2C(=O)N[C@H]3C(=O)N[C@H](C(=O)N[C@H](C(=O)O)c4cc(O)cc(O)c4-c4cc3ccc4O)[C@H](O)c3ccc(c(Cl)c3)Oc3cc2cc(c3O[C@@H]2O[C@H](CO)[C@@H](O)[C@H](O)[C@H]2O[C@H]2C[C@](C)(N)[C@H](O)[C@H](C)O2)Oc2ccc(cc2Cl)[C@H]1O [norvancomycin] | -0.51% | 2.53% | 11.9% | 1.73% | -2.8%
21 | CC(C)C[C@@H](C=O)NC(=O)[C@H](CC(C)C)NC(=O)[C@H](CC(C)C)NC(=O)OCc1ccccc1 | -0.72% | 0.74% | 9.43% | 54% (active) | 55.5% (active)
22 | CN1CCCCC1CCN1c2ccccc2Sc2ccc([S+](C)[O-])cc21 (stereo not given) [mesoridazine] | -0.86% | -1.76% | -0.98% | -3.35% | -3.76%
23 | CN1CCN(c2ncc(-c3cc(Cl)cc(Cl)c3Cl)c(N)n2)CC1 [sipatrigine] | -3.16% | -4.99% | -2.74% | -3.24% | 2.7%
24 | C[C@@H]1CN([C@H]2CC[C@](C#N)(c3ccc(F)cc3)CC2)CC[C@]1(C(=O)O)c1ccccc1 [levocabastine] | 1.53% | 0.57% | -0.86% | 1.81% | -0.71%
25 | C[C@]12CC[C@H](O)CC1=CC[C@@H]1[C@@H]2CC[C@]2(C)C(c3cccnc3)=CC[C@@H]12 [Abiraterone (CB-7598)] | 2.77% | 5.09% | 3.28% | 2.56% | 1.88%
26 | Nc1ccc(C(=O)Oc2ccccc2)c(O)c1 [phenyl-aminosalicylate] | -11% | -5.77% | -10.6% | -10.7% | -9.73%
27 | C#CCN(C)Cc1ccccc1 [pargyline] | 0% | 0.65% | -1.02% | -1.01% | 2.9%
28 | O=C(O)c1cc(O)c2c3nc4ccccc4oc-3cc(=O)c2n1 [pirenoxine] | 0.17% | 3.09% | 2.36% | -0.17% | 3.17%
29 | NC(=O)OCC(COC(N)=O)c1ccccc1 [felbamate] | 1.11% | 3.53% | -0.7% | 1.06% | 0.03%
30 | OC[C@H]1O[C@H]([S-])[C@H](O)[C@@H](O)[C@@H]1O.[Au+] [aurothioglucose] | 0.67% | -0.7% | -0.3% | 0.93% | 0.69%
31 | C=C1CC/C=C(\C)CC[C@@H]2[C@@H]1CC2(C)C [g-caryophyllene] | 1.74% | 2.63% | -0.6% | 1.24% | 1.88%
32 | CCS(=O)(=O)c1ccc2oc(-c3ccc4ccccc4c3)nc2c1 [ezutromid] | 3.38% | 0.67% | -1.92% | 2.64% | 1.18%
33 | CC(C)c1ccc(C(=O)N=C(N)N)cc1S(C)(=O)=O [cariporide] | 0.61% | 4.56% | 2.44% | 1.5% | -0.17%
34 | N#CCC(=O)NN [cyacetacide] | -3.1% | 1.89% | 6.23% | 6.6% | 7.12%
35 | COc1ccc2[nH]c(C(=O)c3ccccc3)cc2c1 | 0.63% | 1.49% | 0.36% | 0.6% | 0.07%
36 | Oc1noc2c1CCNC2 [gaboxadol] | -0.68% | 2.6% | 1.13% | 0.58% | -2.2%
37 | CCOc1ccc(/C=C2\NCCc3cc(OCC)c(OCC)cc32)cc1OCC [drotaverine] | 1.53% | 2.33% | -0.04% | 2.62% | 0.78%
38 | Oc1c(Cl)cc(Cl)c(Cl)c1Cc1c(O)c(Cl)cc(Cl)c1Cl [hexachlorophene] | 0.56% | 1.77% | 0.2% | 2.38% | 8.62%
